{"source": "PubChem BioAssay (NCATS)", "key": {"[1]": {"target": "Cellular tumor antigen p53 (Homo sapiens) (UniProt P04637)", "sequence (P04637 whole entry, looked up)": "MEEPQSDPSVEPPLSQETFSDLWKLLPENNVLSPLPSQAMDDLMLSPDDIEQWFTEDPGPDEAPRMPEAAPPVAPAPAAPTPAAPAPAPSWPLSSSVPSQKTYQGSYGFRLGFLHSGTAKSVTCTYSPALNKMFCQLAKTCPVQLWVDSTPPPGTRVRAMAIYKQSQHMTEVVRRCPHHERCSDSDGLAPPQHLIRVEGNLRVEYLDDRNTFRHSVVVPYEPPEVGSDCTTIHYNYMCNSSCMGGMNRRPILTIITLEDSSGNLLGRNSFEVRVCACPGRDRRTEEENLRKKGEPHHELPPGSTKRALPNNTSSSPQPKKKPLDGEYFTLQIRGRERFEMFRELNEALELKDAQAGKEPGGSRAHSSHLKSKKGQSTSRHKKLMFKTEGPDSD", "experiment": "Primary qHTS for small molecule compounds that upregulate eGFP-tagged delta133p53alpha (in N-terminal) cells. (AID 2060322); note: nearly all actives have a fitted effect of over 75% in size; note: potency is the fitted concentration of half-maximal effect; for activation: series mostly up to about 56 µM", "details": "NCI-H358 eGFP-delta133p53alpha fluorescence, 24 h; activation: active compounds read high", "in_short": "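NCI-H358 cells pre-induced 24 h with 10 ng/ml doxycycline to express N-terminal eGFP-delta133p53alpha, then dosed 24 h at 37C without doxycycline; fixed, Hoechst-stained, GFP intensity by laser scanning cytometry, normalized to DMSO (0%) and 57.5 uM 5-azacytidine (100%).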"}, "[2]": {"target": "Aldehyde dehydrogenase, mitochondrial (Homo sapiens) (UniProt P05091)", "experiment": "qHTS for Inhibitors of the Aldehyde Dehydrogenase Family (ALDH2) Primary screen (AID 2061308); note: nearly all actives have a fitted effect of over 55% in size"}, "[3]": {"target": "Retinaldehyde dehydrogenase 3 (Homo sapiens) (UniProt P47895)", "experiment": "qHTS for Inhibitors of the Aldehyde Dehydrogenase Family (ALDH1A3) Primary screen (AID 2061315)"}}, "note": "Records with an inconclusive call do not appear. Entries that show only a call come without a potency. A number with no mark means an inactive call. Calls of active or inactive are those of the source. Calls come from the whole dose curve; as a rule, active = well fitted curve in the direction sought with a large enough effect; inconclusive = small, poorly fitted or top-dose-only effect, or another doubt; inactive = no such curve, though single readings can be large; an effect the other way counts as inactive or inconclusive.", "data": [{"smiles": "CC1CCCC(O)CCC/C=C/c2cc(OS(=O)(=O)O)cc(O)c2C(=O)O1", "note": "(centres undefined)", "values": [{"measurement": "activation", "setting": "[1]", "result": -19.8, "unit": "%"}, {"measurement": "Potency", "setting": "[2]", "result": "inactive"}, {"measurement": "Potency", "setting": "[3]", "result": "inactive"}]}, {"smiles": "O=C(c1ccc(Cl)cc1)N1CCN(c2ccnc3cc(Cl)ccc23)CC1", "values": [{"measurement": "activation", "setting": "[1]", "result": -3, "unit": "%"}, {"measurement": "Potency", "setting": "[2]", "result": "inactive"}, {"measurement": "Potency", "setting": "[3]", "result": "inactive"}]}, {"smiles": "CC(C)=CCC/C(C)=C/COCC1OC(n2ccc(=O)[nH]c2=O)C(O)C1O", "note": "(centres undefined)", "values": [{"measurement": "activation", "setting": "[1]", "result": 17, "unit": "%"}, {"measurement": "Potency", "setting": "[2]", "result": "inactive"}, {"measurement": "Potency", "setting": "[3]", "result": "inactive"}]}, {"smiles": "COC(=O)C1(C)CCC2(C(=O)O)CCC3(C)C(=CCC4C5(C)CC(O)C(OC6OCC(O)C(O)C6O)C(C)(CO)C5CCC43C)C2C1", "note": "(centres undefined)", "values": [{"measurement": "activation", "setting": "[1]", "result": -6.11, "unit": "%"}, {"measurement": "Potency", "setting": "[2]", "result": "inactive"}, {"measurement": "Potency", "setting": "[3]", "result": "inactive"}]}, {"smiles": "CCC(C)/C=C(C)/C=C/C1=CC2=C(Cl)C(=O)C(C)(OC(C)=O)C(=O)C2=CN1CCCCC(N)C(=O)O", "note": "(centres undefined)", "values": [{"measurement": "activation", "setting": "[1]", "result": -16.8, "unit": "%"}, {"measurement": "Potency", "setting": "[2]", "result": "inactive"}, {"measurement": "Potency", "setting": "[3]", "result": "inactive"}]}, {"smiles": "O=C(O[C@@H]1O[C@H](CO)[C@@H](O)[C@H](O)[C@H]1O)c1ccccc1", "values": [{"measurement": "activation", "setting": "[1]", "result": -9.82, "unit": "%"}, {"measurement": "Potency", "setting": "[2]", "result": "inactive"}, {"measurement": "Potency", "setting": "[3]", "result": "inactive"}]}, {"smiles": "CC1=CC(=O)[C@]2(O[C@@H]3O[C@@H](C)[C@H](O)[C@@H](O)[C@H]3OC(=O)/C=C/c3ccccc3)C=CO[C@@H](O[C@@H]3O[C@H](CO)[C@@H](O)[C@H](O)[C@H]3O)[C@H]12", "values": [{"measurement": "activation", "setting": "[1]", "result": 3.05, "unit": "%"}, {"measurement": "Potency", "setting": "[2]", "result": "inactive"}, {"measurement": "Potency", "setting": "[3]", "result": "inactive"}]}, {"smiles": "CCC(C)C1NC(=O)C(Cc2ccccc2)NC(=O)C(CCCCCC(=O)C(O)CO)NC(=O)C2CCCCN2C1=O", "note": "(centres undefined)", "values": [{"measurement": "activation", "setting": "[1]", "result": -9.92, "unit": "%"}, {"measurement": "Potency", "setting": "[2]", "result": "inactive"}, {"measurement": "Potency", "setting": "[3]", "result": "inactive"}]}, {"smiles": "COC(=O)C[C@@H]1C(C(=O)O)=CO[C@@H](O[C@@H]2O[C@H](CO)[C@@H](O)[C@H](O)[C@H]2O)/C1=C\\COC(=O)/C=C/c1ccc(O)c(OC)c1", "values": [{"measurement": "activation", "setting": "[1]", "result": 6.87, "unit": "%"}, {"measurement": "Potency", "setting": "[2]", "result": "inactive"}, {"measurement": "Potency", "setting": "[3]", "result": "inactive"}]}, {"smiles": "CC1(C(=O)O)CCCC2(C)C3CCC4CC3(CCC12)CC4C(=O)O", "note": "(centres undefined)", "values": [{"measurement": "activation", "setting": "[1]", "result": -3.05, "unit": "%"}, {"measurement": "Potency", "setting": "[2]", "result": "inactive"}, {"measurement": "Potency", "setting": "[3]", "result": "inactive"}]}, {"smiles": "C=CC1(C)C=C2CC[C@H]3[C@@](C)(C(=O)O)CCC[C@]3(C)C2CC1", "note": "(some centres undefined)", "values": [{"measurement": "activation", "setting": "[1]", "result": -0.763, "unit": "%"}, {"measurement": "Potency", "setting": "[2]", "result": "inactive"}, {"measurement": "Potency", "setting": "[3]", "result": "inactive"}]}, {"smiles": "C[C@@H]1O[C@@H](O[C@@H]2CO[C@@H](O[C@H]3CC[C@@]4(C)C(CC[C@]5(C)C4CC=C4[C@@H]6CC(C)(C)CC[C@]6(C(=O)O[C@@H]6O[C@H](CO)[C@@H](O)[C@H](O)[C@H]6O)CC[C@]45C)[C@]3(C)CO)[C@H](O)[C@H]2O[C@@H]2O[C@H](CO)[C@@H](O)[C@H](O)[C@H]2O)[C@H](O)[C@H](O)[C@H]1O", "note": "(some centres undefined)", "values": [{"measurement": "activation", "setting": "[1]", "result": -16.1, "unit": "%"}, {"measurement": "Potency", "setting": "[2]", "result": "inactive"}, {"measurement": "Potency", "setting": "[3]", "result": "inactive"}]}, {"smiles": "O=C1OCC(c2ccccc2)=C1Cc1ccccc1", "values": [{"measurement": "activation", "setting": "[1]", "result": -8.4, "unit": "%"}, {"measurement": "Potency", "setting": "[2]", "result": "inactive"}, {"measurement": "Potency", "setting": "[3]", "result": "inactive"}]}, {"smiles": "CC(=O)C=C=C1C(C)(C)CC(O)CC1(C)O[C@@H]1O[C@H](CO[C@H]2OC[C@](O)(CO)[C@H]2O)[C@@H](O)[C@H](O)[C@H]1O", "note": "(some centres undefined)", "values": [{"measurement": "activation", "setting": "[1]", "result": -14.3, "unit": "%"}, {"measurement": "Potency", "setting": "[2]", "result": "inactive"}, {"measurement": "Potency", "setting": "[3]", "result": "inactive"}]}, {"smiles": "CC(=O)O[C@H]1C[C@@H](O)C(C)(C)C2C[C@@H](OC(C)=O)[C@@]3(C)C4=CCC(C(CO)CC(O)C5OC5(C)C)[C@]4(C)CCC3[C@]21C", "note": "(some centres undefined)", "values": [{"measurement": "activation", "setting": "[1]", "result": -9.16, "unit": "%"}, {"measurement": "Potency", "setting": "[2]", "result": "inactive"}, {"measurement": "Potency", "setting": "[3]", "result": "inactive"}]}, {"smiles": "CC1=CCC2C(C)(C)CCC[C@]2(C)[C@@]12CC[C@](C)(CC(=O)O)O2", "note": "(some centres undefined)", "values": [{"measurement": "activation", "setting": "[1]", "result": 27.5, "unit": "%"}, {"measurement": "Potency", "setting": "[2]", "result": "inactive"}, {"measurement": "Potency", "setting": "[3]", "result": "inactive"}]}, {"smiles": "CC(C)=CCC[C@](C)(O)[C@H]1CC[C@]2(C)[C@@H]1[C@H](O)CC1[C@@]3(C)CC[C@H](O)C(C)(C)[C@@H]3[C@@H](O[C@@H]3O[C@H](CO)[C@@H](O)[C@H](O)[C@H]3O[C@@H]3O[C@H](CO)[C@@H](O)[C@H](O)[C@H]3O)C[C@]12C", "note": "(some centres undefined)", "values": [{"measurement": "activation", "setting": "[1]", "result": -11.6, "unit": "%"}, {"measurement": "Potency", "setting": "[2]", "result": "inactive"}, {"measurement": "Potency", "setting": "[3]", "result": "inactive"}]}, {"smiles": "CCC(C)C(=O)OC1CC(O)C23C4OCC5(C(O)CC2C1(C)C(O)O4)C3C(=O)C(O)C1(C)C(O)(c2ccoc2)CC2OC251", "note": "(centres undefined)", "values": [{"measurement": "activation", "setting": "[1]", "result": 5.34, "unit": "%"}, {"measurement": "Potency", "setting": "[2]", "result": "inactive"}, {"measurement": "Potency", "setting": "[3]", "result": "inactive"}]}, {"smiles": "CC1=CC(=O)C2C(C)(C)CC(O)CC2(C)C1CO", "note": "(centres undefined)", "values": [{"measurement": "activation", "setting": "[1]", "result": -17.6, "unit": "%"}, {"measurement": "Potency", "setting": "[2]", "result": "inactive"}, {"measurement": "Potency", "setting": "[3]", "result": "inactive"}]}, {"smiles": "O=C(COc1cccc2c(=O)[nH]ccc12)c1ccccc1", "values": [{"measurement": "activation", "setting": "[1]", "result": -14.5, "unit": "%"}, {"measurement": "Potency", "setting": "[2]", "result": "inactive"}, {"measurement": "Potency", "setting": "[3]", "result": "inactive"}]}, {"smiles": "C=CC(C)(C)C12CC3C(=O)NC(Cc4cnc[nH]4)C(=O)N3C1Nc1ccccc12", "note": "(centres undefined)", "values": [{"measurement": "activation", "setting": "[1]", "result": 13.4, "unit": "%"}, {"measurement": "Potency", "setting": "[2]", "result": "inactive"}, {"measurement": "Potency", "setting": "[3]", "result": "inactive"}]}, {"smiles": "C=C1C(=O)O[C@@H]2C[C@@]3(C)C[C@@H](O)C[C@H](C)C3=C[C@H]12", "values": [{"measurement": "Potency", "setting": "[1]", "result": "23.9 µM (active)"}, {"measurement": "Potency", "setting": "[2]", "result": "inactive"}, {"measurement": "Potency", "setting": "[3]", "result": "inactive"}]}, {"smiles": "C=CC(C)(C)C12C=C(OC)C(=O)N3C(C(C)C)C(=O)NC31N(OC)c1ccccc12", "note": "(centres undefined)", "values": [{"measurement": "activation", "setting": "[1]", "result": -9.16, "unit": "%"}, {"measurement": "Potency", "setting": "[2]", "result": "inactive"}, {"measurement": "Potency", "setting": "[3]", "result": "inactive"}]}]}
